PubChem BioAssay
The source made the active and inactive calls. Unless noted, how the calls were made is not given here.

Key:
[1] = tested on: XIP peptide (Xip251-270) binding; experiment: XIP fragment 251-270 binding compounds – biochemical, small-molecule microarray, fluorescence 635/667 nm, 0.1 µg/mL protein, primary screen (AID 1182); conditions: fluorescent protein binding, 635 nm, higher = more signal, called active from +8 up or from −8 down
[2] = tested on: XIP peptide (Xip251-270); experiment: compounds binding XIP fragment 251-270 – biochemical, small-molecule microarray, fluorescence 635/667 nm, 0.5 µg/mL protein, primary screen (AID 1183); conditions: fluorescence 635 nm, higher = more signal
[3] = blood-stage malaria parasite viability loss – strain 3D7, DAPI fluorescence, 100 nL, primary screen (AID 1184);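 further: parasites grown inside human red blood cells in medium with human serum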; conditions: P. falciparum 3D7 growth, 3 d, higher = more signal
[4] = biological target: Homeobox protein Hox-A13 (Mus musculus) (UniProt Q62424); experiment: disruptors of Hoxa13 oligonucleotide interaction – biochemical, fluorescence polarization, labeled oligonucleotide, primary screen (AID 1185); conditions: Hoxa13:DNA binding, 15 min, higher = more signal, called active from +8 up or from −8 down
[5] = blockers of DNA damage checkpoint Chk1 activation – imaging, HeLa, hydroxyurea, phospho-Chk1 antibody, percent positive cells, primary screen (AID 1186); conditions: hydroxyurea-induced phospho-Chk1 immunofluorescence imaging, higher = more signal
[6] = blockers of DNA damage checkpoint Chk1 activation – imaging, HeLa, hydroxyurea, phospho-Chk1 nuclear intensity, primary screen (AID 1187); conditions: hydroxyurea-induced phospho-Chk1 immunofluorescence imaging, higher = more signal

Chain of Homeobox protein Hox-A13 (Mus musculus) (Q62424 whole entry, looked up): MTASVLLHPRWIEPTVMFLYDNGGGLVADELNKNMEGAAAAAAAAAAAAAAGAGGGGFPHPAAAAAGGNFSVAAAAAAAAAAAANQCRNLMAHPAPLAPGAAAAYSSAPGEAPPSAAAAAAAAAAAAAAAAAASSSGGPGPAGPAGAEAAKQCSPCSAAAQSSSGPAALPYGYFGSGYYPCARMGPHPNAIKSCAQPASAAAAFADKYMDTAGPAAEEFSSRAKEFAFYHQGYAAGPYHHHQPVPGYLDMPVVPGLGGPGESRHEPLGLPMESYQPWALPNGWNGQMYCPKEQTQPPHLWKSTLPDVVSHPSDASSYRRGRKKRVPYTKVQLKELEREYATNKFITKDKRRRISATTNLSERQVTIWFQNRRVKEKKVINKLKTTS

Row | SMILES | composite z-score [1] | composite z-score [2] | z-score [3] | z-score [4] | z-score [5] | z-score [6]
1 | CCOC(=O)C1=CC[C@@H](c2ccc(-c3ccc(OCc4ccccc4)cc3)c(OC)c2)N(S(=O)(=O)c2ccc(C)cc2)[C@H]1c1ccccc1 | 0.525 (inactive) | 0.6 | -1.94 | -0.242 (inactive) | -1.04 (inactive) | -0.995 (inactive)
2 | CCCC=C(CCC)[C@@H](NS(=O)(=O)c1ccc(C(F)(F)F)cc1)c1ccc(-c2ccccc2)cc1 | 0.14 (inactive) | 0.0936 | -0.334 | -1.61 (inactive) | -0.208 (inactive) | -0.144 (inactive)
3 | C=CC[C@]1(C(=O)O)N=C(c2ccc(OCCCO)cc2)O[C@H]1c1ccccc1 | 1.81 (inactive) | 0.615 | -1.63 | -4.1 (inactive) | -0.0836 (inactive) | 0.409 (inactive)
4 | O=C1c2ccccc2[C@@]2(Cc3ccccc3N(CC(F)(F)F)C2=O)[C@H](c2ccc(CO)cc2)N1C1CCCCC1 | 0.586 (inactive) | 0.536 | -0.361 | 0.601 (inactive) | -0.202 (inactive) | -0.26 (inactive)
5 | C=CC(=O)O[C@@H](Cc1ccccc1)[C@H]1C2C=CCCC=C2CN1Cc1cccc(Cl)c1 (stereo partly drawn) | -0.244 (inactive) | -2.01 | -0.0093 | -3.7 (inactive) | 0.171 (inactive) | 0.304 (inactive)
6 | CO[C@H]1COC(=O)CC=C[C@H](C)[C@@H](OC)COC(=O)CC=C[C@@H]1C | 0.878 (inactive) | 0.695 | 0.648 | -0.307 (inactive) | – | –
7 | CO[C@H]1COC(=O)[C@@H](Cc2ccccc2)NC(=O)[C@@H](C)COC(=O)CC=C[C@@H]1C | -0.404 (inactive) | 0.43 | -0.0923 | -0.866 (inactive) | – | –
8 | CO[C@H]1COC(=O)CC=C[C@H](C)[C@@H](OC)COC(=O)[C@H](Cc2ccccc2)NC(=O)CC=C[C@@H]1C | -0.254 (inactive) | -0.42 | 0.0429 | -0.426 (inactive) | – | –
9 | COc1cccc([C@@H]2[C@@H](C)CC[C@H]3C(=O)N(C)[C@@H](C(C)C)C(=O)N23)c1 | -0.297 (inactive) | 0.247 | 0.451 | -0.0898 (inactive) | – | –
10 | C=CCOC(=O)[C@@H]1[C@H]2C(=O)O[C@H](c3ccccc3)[C@H](c3ccccc3)N2[C@H](c2ccc(OCCOC(=O)[C@H]3C[C@H]4C(=O)N[C@@H](CCCCNC(C)=O)C(=O)N4[C@H]3c3ccc(O)cc3)cc2)[C@@]12C(=O)Nc1ccc(I)cc12 | 0.393 (inactive) | 0.566 | -1.78 | 0.32 (inactive) | 0.293 (inactive) | -0.568 (inactive)
11 | C[C@@H]1CC[C@H]2C(=O)N3[C@@H](CC[C@@H](C)[C@@H]3c3cccc(N4CCOCC4)c3)C(=O)N2[C@H]1c1cccc(N2CCOCC2)c1 | 0.66 (inactive) | 0.705 | -0.529 | -4.07 (inactive) | – | –
12 | COc1ccc([Si](C)(C)[C@@H]2[C@@H](CCO)O[C@]3(C(=O)N(Cc4ccccc4)c4ccccc43)[C@H]2C)cc1 | 0.151 (inactive) | 0.283 | -1.96 | 0.563 (inactive) | -0.0106 (inactive) | 0.402 (inactive)
13 | CO[C@H]1COC(=O)[C@@H](C)COC(=O)[C@H](Cc2ccccc2)NC(=O)CC=C[C@H]1C | -0.0968 (inactive) | 0.172 | -0.178 | 0.485 (inactive) | – | –
14 | CCOC(=O)C[C@H]1[C@H](OC(=O)c2cc3ccccc3oc2=O)[C@@H](NC(=O)C2CCCCC2)c2cc(OCCCO)ccc2N1C(=O)c1ccc2ccccc2n1 | -0.0413 (inactive) | 0.522 | -0.292 | -4.56 (inactive) | 0.453 (inactive) | 0.333 (inactive)
15 | C=CCNC(=O)[C@H]1[C@@H]2C(=O)O[C@@H](c3ccccc3)[C@@H](c3ccccc3)N2[C@@H](c2ccccc2OCCO)[C@]12C(=O)N(C(=O)OCCOC)c1ccc(C#CCC(C(=O)OC)C(=O)OC)cc12 | 1.09 (inactive) | 0.818 | -2.36 | 0.6 (inactive) | -0.263 (inactive) | -0.35 (inactive)
16 | COc1ccc(-c2ccccc2[C@@H]2N[C@H](C(=O)O)CC[C@H]2C)cc1 | 0.351 (inactive) | 0.0228 | -0.907 | 1.08 (inactive) | – | –
17 | CC/C=C/C(=O)N(C[C@@H]1CCCO1)[C@@H]1CC(C(=O)NCCO)=C[C@H](Oc2c(I)cc(CO)cc2OC)[C@H]1O | 0.969 (inactive) | -0.769 | -1.03 | -5.37 (inactive) | 1 (inactive) | 1.11 (inactive)

Row | SMILES | composite z-score [1] | composite z-score [2] | z-score [3] | z-score [4] | z-score [5] | z-score [6]
18 | CCCNC(=O)[C@@H]1c2ccccc2C(=O)N(Cc2cc(F)cc(C(F)(F)F)c2)[C@H]1c1ccc(CO)cc1 | 0.395 (inactive) | 0.801 | -0.43 | -2.12 (inactive) | -0.438 (inactive) | -0.142 (inactive)
19 | COCCOC(=O)N1C(=O)[C@@]2(c3cc(C#CC4=CCCCC4)ccc31)[C@H](C(=O)NC[C@H](O)c1ccccc1)[C@H]1C(=O)O[C@H](c3ccccc3)[C@H](c3ccccc3)N1[C@@H]2c1ccc(OCCO)cc1 | -0.361 (inactive) | 0.612 | -1.73 | 2.05 (inactive) | 0.0381 (inactive) | 0.231 (inactive)
20 | C=CCC(OC(C)=O)[C@@H]1[C@@H](N(Cc2cccc3ccccc23)C(=O)c2ccc(C)cc2)c2cc(OCCCO)ccc2N1C(=O)c1ccc(-c2ccccc2)cc1 (stereo partly drawn) | -0.115 (inactive) | 0.481 | -1.93 | -0.128 (inactive) | -0.35 (inactive) | -0.844 (inactive)
21 | C=C(CCCC)C(=O)CC[C@@H](OC(=O)c1cccnc1)c1cccc(OCCO)c1 | 1.48 (inactive) | 0.702 | -2.81 | -3.79 (inactive) | -0.279 (inactive) | -0.326 (inactive)
22 | CN(C)C(=O)[C@@]1(Cc2ccccc2N=[N+]=[N-])N=C(c2ccc(OCCCO)cc2)O[C@H]1c1ccccc1CN=[N+]=[N-] | 0.0857 (inactive) | 0.896 | -2.25 | -1.82 (inactive) | -0.554 (inactive) | -0.339 (inactive)
23 | [N-]=[N+]=NCc1ccccc1C[C@]1(C(=O)N2CCCCC2)N=C(c2ccc(OCCCO)cc2)O[C@H]1c1ccccc1CN=[N+]=[N-] | 1.52 (inactive) | 0.811 | -2.32 | 1.1 (inactive) | -0.0016 (inactive) | 0.164 (inactive)
24 | CCCCCCc1nc(C2CC2)c(C)c2c1[Si](C(C)C)(C(C)C)OC2 | -0.0485 (inactive) | -0.462 | -2.41 | 2.65 (inactive) | -0.53 (inactive) | -0.23 (inactive)
25 | O=C1C[C@@](C(=O)NC2CC2)(c2ccc([N+](=O)[O-])cc2)[C@@H](c2ccc(CO)cc2I)N1CC12CC3CC(CC(C3)C1)C2 | 0.479 (inactive) | 0.687 | -1.29 | -3.64 (inactive) | -0.174 (inactive) | -0.372 (inactive)
26 | COc1cc(CO)cc(I)c1O[C@H]1C=C(C(=O)NCCO)C[C@@H](NCCc2c[nH]c3ccccc23)[C@@H]1O | -0.26 (inactive) | 0.0826 | -3 | -7.08 (inactive) | -0.925 (inactive) | -0.879 (inactive)
27 | CO[C@H]1COC(=O)[C@H](C)NC(=O)CC=C[C@@H](C)[C@H](NS(=O)(=O)c2ccc(C)cc2)COC(=O)CC=C[C@@H]1C | -0.132 (inactive) | 0.407 | -0.266 | -1.62 (inactive) | – | –
28 | CCCN1C(=O)[C@@]2(CCS(=O)(=O)c3ccccc3)N=C(c3ccc(OCCCO)cc3)O[C@H]2c2ccccc21 | 0.261 (inactive) | 0.678 | -2.56 | -3.2 (inactive) | 0.128 (inactive) | 0.371 (inactive)
29 | COC(=O)C(CC#Cc1ccc2c(c1)[C@]1(C(=O)N2)[C@H](C(=O)N2CCCCCCC2)[C@H]2C(=O)O[C@H](c3ccccc3)[C@H](c3ccccc3)N2[C@@H]1c1ccc(O)cc1)C(=O)OC | 0.431 (inactive) | 0.459 | -1.39 | 1.11 (inactive) | -0.197 (inactive) | -0.109 (inactive)
30 | COC(=O)c1ccc(C#CC(NP(=O)(c2ccccc2)c2ccccc2)c2ccccc2)cc1 (stereo not drawn) | 0.238 (inactive) | -0.0253 | -0.253 | -3.02 (inactive) | -1.14 (inactive) | -1.03 (inactive)
31 | CCOC(=O)C[C@H]1[C@H](OC(=O)c2ccccc2-c2ccccc2)[C@@H](NC(=O)C2CCCCC2)c2cc(OCCCO)ccc2N1C(=O)c1ccccc1 | -0.339 (inactive) | 0.0325 | -1.35 | -3.05 (inactive) | -0.319 (inactive) | -0.0975 (inactive)
32 | N#Cc1ccc(NN2C(C(O)c3ccc(I)cc3)C=CC3C(=O)N(c4ccccc4)C(=O)C32)cc1 (stereo not drawn) | 0.816 (inactive) | 0.464 | 0.175 | -1.01 (inactive) | -0.308 (inactive) | 0.145 (inactive)
33 | C=CCN(C(=O)C1N(c2ccc(CCO)cc2)C(=O)C2C(C(=O)O)C3C=CC21O3)C(C)(C)C (stereo not drawn) | 0.865 (inactive) | -1.52 | -1.71 | 0.729 (inactive) | 0.0293 (inactive) | -0.112 (inactive)
34 | CC[C@@H]1C=C(C(=O)O)[C@H](c2ccccc2)N1S(=O)(=O)c1ccc([N+](=O)[O-])cc1 | -0.0477 (inactive) | 0.729 | -1.01 | -3.73 (inactive) | -0.0036 (inactive) | -0.3 (inactive)
